This note sets out measurements from PubChem BioAssay (Tox21).

Results filed as inconclusive are left out. Entries that show only a call come without a potency. Active and inactive are the calls of the source. Calls come from the whole dose curve.

Sequence of Acetylcholinesterase (Homo sapiens) (P22303 whole entry, looked up): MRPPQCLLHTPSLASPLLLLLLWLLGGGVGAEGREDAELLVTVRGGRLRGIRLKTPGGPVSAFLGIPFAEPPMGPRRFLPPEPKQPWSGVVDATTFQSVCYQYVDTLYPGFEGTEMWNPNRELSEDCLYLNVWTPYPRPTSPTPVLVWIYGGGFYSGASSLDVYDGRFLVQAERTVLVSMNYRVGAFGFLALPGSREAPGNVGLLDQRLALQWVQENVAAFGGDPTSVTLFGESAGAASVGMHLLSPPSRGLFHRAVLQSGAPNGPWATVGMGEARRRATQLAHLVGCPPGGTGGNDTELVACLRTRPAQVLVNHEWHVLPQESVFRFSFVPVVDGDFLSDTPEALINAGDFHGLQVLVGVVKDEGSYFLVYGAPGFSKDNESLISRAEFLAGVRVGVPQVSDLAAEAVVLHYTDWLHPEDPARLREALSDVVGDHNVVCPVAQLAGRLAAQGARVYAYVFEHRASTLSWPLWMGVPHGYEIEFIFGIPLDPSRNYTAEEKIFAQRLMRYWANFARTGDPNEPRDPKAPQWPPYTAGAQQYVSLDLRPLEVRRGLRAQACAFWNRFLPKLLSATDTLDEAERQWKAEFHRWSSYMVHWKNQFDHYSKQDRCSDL

The test has as its target Acetylcholinesterase (Homo sapiens) (UniProt P22303). The test is described as follows: Acetylcholinesterase (AChE) small molecule antagonists: fluorescence cell-based qHTS assay (AID 1347398). Note: nearly all actives have a fitted effect of over 50% in size. The conditions noted are these: SH-SY5Y cells; Potency: AChE activity; outcome: AChE activity; series mostly up to 115 µM. The source says:
National Center for Advancing Translational Sciences [NCATS]
Division of Preclinical Innovation [DPI]
U.S. Environmental Protection Agency [EPA]
National Institutes of Environmental Health Sciences [NIEHS]
National Toxicology Program [NTP]
U.S. Food and Drug Administration [FDA]
Acetylcholinesterase (AChE) is the primary cholinesterase in the body that hydrolyzes a key neurotransmitter, acetylcholine. Inhibition of AChE activity can lead to neurotoxicity. Known inhibitors of AChE include organophosphorous pesticides (OP), chemical warfare agents, drugs, and various phytochemicals.
A homogenous cell-based assay using Amplitetrade mark Fluorimetric Acetylcholinesterase Assay Kit *Green Fluorescence* (AAT Bioquest, Sunnyvale, CA) was used to evaluate the chemicals in the Tox21 10K library that inhibit AChE activity. The assay uses Thiolite Green to quantify the thiocholine produced from the hydrolysis of acetylthiocholine by AChE from the SH-SY5Y cells. AChE can hydrolyze acetylthiocholine to create thiocholine. Thiolite Green is fluorescent when reacting with thiocholine. It has spectral properties similar to those of fluorescein. The fluorescence intensity of Thiolite Green is used to measure AChE activity. Its signal can be easily read by a fluorescence microplate reader at Ex/Em = 490/520 nm.
Tox21 Assay Protocol Summary:
For cell-based AChE assay, 2,000 SH-SY5Y cells in 4 uL/well were dispensed into black, clear-bottom 1536-well plates using a Multidrop Combi (Thermo Scientific) dispenser. The assay plates were incubated overnight at 37 C to allow cells to attach to the wells, followed by the transfer of 23 nL compound or DMSO (vehicle control) by a Pintool station (Wako Automation, CA). The plates were incubated for 30 min at 37 C and 5% CO2, followed by the addition of 4 uL of detection cocktail solution (ThioliteGreen, acetylthiocholine) into each well using Flying Reagent Dispenser (Beckman Coulter, CA) and then following 40 min incubation at room temperature. Fluorescent intensity (Ex/Em = 490/520 nm) was measured using an Envision plate reader (PerkinElmer, MA).
Regarding `c1ccc2c(c1)Oc1ccccc1S2`, the Potency result was “inactive”.

For the compound `CC(C)c1cccc(C(C)C)c1N`, the Potency result was “inactive”.

With `N#[N+]c1ccc2c(S(=O)(=O)[O-])cccc2c1O`, the Potency result is “inactive”.

For the compound `CN1C(=O)c2ccccc2C1=O`, the Potency entry is “inactive”.

`CCCCC(CC)COP(=O)(O)OCC(CC)CCCC` (stereo not given): the Potency entry is “inactive”.

For `[Cl][Bi]([Cl])([c]1ccccc1)([c]1ccccc1)[c]1ccccc1`, the Potency result was “inactive”.

Consider `C[N+](C)(C)CCO`, for which the outcome was inactive.

Regarding `C[C@]12CCC(=O)C=C1CC[C@@H]1[C@@H]2CC[C@@]2(C)[C@H]1CC[C@]2(O)C(=O)CO`, the Potency result is “inactive”.

With `C=C1CC[C@H](O)C/C1=C\C=C1/CCC[C@]2(C)[C@@H]([C@H](C)CCCC(C)C)CC[C@@H]12`, the Potency entry is “inactive”.

Take `CCC(C)COC(C)=O` (stereo not given): the Potency entry is “inactive”.

On to `O=C=Nc1cccc(C(F)(F)F)c1`, for which the Potency entry is “inactive”.

For `O=c1[nH]c2ccccc2n1CCCN1CCN(C(c2ccccc2)c2ccccc2)CC1`, the Potency result is “inactive”.

For the compound `Clc1ccc(Sc2cc(Cl)c(Cl)cc2Cl)cc1`, the Potency result was “inactive”.

For the compound `Nc1cc(N)cc(C(=O)O)c1`, the Potency entry is “inactive”.

On to `CCOC(=O)CC1(C)OCC(C)O1` (stereo not given), for which the Potency entry was “inactive”.

As for `CCCCCCCCC/C=C/CC1CC(=O)OC1=O` (stereo not given), the Potency result was “inactive”.

Turning to `O=C(O)c1ccccc1OP(=O)(O)O`, the Potency entry was “inactive”.

With `C1CCC(SSC2CCCCC2)CC1`, the Potency entry is “inactive”.

Consider `CCCCCCCCCCCCC`, for which the Potency entry was “inactive”.

For `NC[C@H]1O[C@H](O[C@H]2[C@H](O)[C@@H](O[C@H]3O[C@H](CO)[C@@H](O)[C@H](N)[C@H]3O)[C@H](N)C[C@@H]2N)[C@H](N)[C@@H](O)[C@@H]1O`, the activity change, negative = inhibition was 4.18% [at 23.8 µM] (inactive).

On to `CC(CN(CCN(CC(C)OCCO)CC(C)OCCO)CC(C)OCCO)OCCO` (stereo not given), for which the Potency result is “inactive”.

`CC(CO)Oc1ccccc1` (stereo not given): the Potency entry was “inactive”.

For the compound `CC(=O)c1ccc2ccccc2c1`, the Potency entry is “inactive”.

Regarding `Nc1ccc(O)c(C(=O)O)c1`, the Potency entry is “inactive”.

Take `CC(C)NC[C@@H](O)COc1ccc(CC(N)=O)cc1`: the Potency result is “inactive”.

Turning to `NCCN`, the result was inactive.

As for `NCCN1CCNC1=O`, the Potency result was “inactive”.

As for `CCCC(=O)C(C)=O`, the Potency result was “inactive”.

For the compound `CNC(=O)Nc1ccc(Cl)c(Cl)c1`, the Potency entry was “inactive”.

Turning to `O=[N+]([O-])c1ccc(F)cc1F`, the Potency entry is “inactive”.

Consider `O=C(O)CCCC(=O)O`, for which the Potency result is “inactive”.

On to `COc1cccc(OC)c1O`, for which the Potency result is “inactive”.

In the case of `COc1cc(NC(=O)CC(C)=O)c(OC)cc1Cl`, the Potency result is “inactive”.

For the compound `CCc1cccc(CC)c1`, the Potency result was “inactive”.

On to `CCCCOCCOCCOC(C)=O`, for which the Potency entry was “inactive”.

On to `c1ccccc1`, for which the Potency result was “inactive”.

Turning to `CCCCCCCCC1CO1` (stereo not given), the Potency result was “inactive”.

As for `CCOc1ccc(NC(=O)CC(C)O)cc1` (stereo not given), the Potency result is “inactive”.

On to `CC(C)(C)[C@@H](O)[C@@H](Cc1ccc(Cl)cc1)n1cncn1`, for which the Potency result was “inactive”.

`CC(C)(Oc1ccc(Cl)cc1)C(=O)O`: the Potency result is “inactive”.
